Hits are enriched below; roughly 31% of the tested compounds scored in any of these assays.
CYP2C19 activ – activators of human cytochrome P450 2C19 | activation factor at 5 µM | AID 1025 | recombinant CYP2C19, luciferin-H EGE luminescence; stronger effect = higher value; 0 = fully inhibited enzyme, 1 = untreated enzyme | 96,000 tested, under 10 active | P33261;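 active = activation factor of at least 2 at 5 µM in the primary screen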;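 note: 0 = wells with 2.5 mM tranylcypromine and 1 = vehicle-only wells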
CYP2C19 inh – inhibitors of human CYP2C19; CYP2C19 Supersomes, luciferin-H EGE luminescence, 30 min; hit rate 21% among 96,000; inhibition, % at 5 µM;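 active = CYP2C19 inhibition above a set limit at 5 µM in the primary screen, cut at about 50% in these data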;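 note: plate controls were negative control wells for no effect and 2.5 mM tranylcypromine positive control for full effect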
CYP2C9 activ – CYP2C9 (human) activation; P11712; recombinant CYP2C9, luciferin-H conversion, luminescence; stronger effect = higher value; factor 1 = untreated enzyme, 0 = blocked; activation factor at 5 µM; hit rate 1.4% among 96,000; AID 1024;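 active = activation factor of 2 or more for CYP2C9 at a 5 µM dose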;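 note: 0 = sulfaphenazole-blocked wells and 1 = vehicle-only wells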
CYP2C9 inh – human CYP2C9 inhibition; P11712; hit rate 20% among 96,000; CYP2C9 Supersomes, luciferin-H conversion, luminescence; AID 777; inhibition, % at 5 µM;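 active = blocking of liver enzyme CYP2C9 beyond about 50% at 5 µM, limit read from the data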
PLAP act – activators of human placental alkaline phosphatase; P05187; hit rate 1.2% among 96,000; activation fold at 20 µM; AID 696; purified PLAP enzyme, luminescent substrate read-out; stronger effect = higher value; in the data active = activation fold above about 2
Target sequence (P05187 whole entry, looked up): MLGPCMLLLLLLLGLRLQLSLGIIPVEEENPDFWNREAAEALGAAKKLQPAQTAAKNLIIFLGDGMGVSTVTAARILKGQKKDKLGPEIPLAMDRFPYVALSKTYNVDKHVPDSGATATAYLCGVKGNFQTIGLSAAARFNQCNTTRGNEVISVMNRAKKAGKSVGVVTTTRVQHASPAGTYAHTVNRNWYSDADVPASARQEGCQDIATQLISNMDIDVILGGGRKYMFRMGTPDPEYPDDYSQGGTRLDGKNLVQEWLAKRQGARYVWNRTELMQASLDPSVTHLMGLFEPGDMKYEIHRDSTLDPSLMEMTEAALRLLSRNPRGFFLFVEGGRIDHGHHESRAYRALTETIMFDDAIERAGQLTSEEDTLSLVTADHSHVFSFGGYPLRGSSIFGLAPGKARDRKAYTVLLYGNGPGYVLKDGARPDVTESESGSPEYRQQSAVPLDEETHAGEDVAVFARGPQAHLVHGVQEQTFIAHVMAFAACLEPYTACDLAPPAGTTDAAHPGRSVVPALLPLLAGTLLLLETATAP
The depositor's hits bear a star.

Screening Nc1nc(Br)c2c(F)cccc2c1-c1ccc(F)cc1 returned CYP2C19 activ 0.8, CYP2C19 inh 17, CYP2C9 activ 0.7, CYP2C9 inh 29 and PLAP act 1.
Screening C=CCN(CC=C)Cc1ccc(C(=O)OC)o1 returned CYP2C19 activ 0.7, CYP2C19 inh 29, CYP2C9 activ 0.9, CYP2C9 inh 11 and PLAP act 1.2.
For CC(=O)Nc1ccc(S(=O)(=O)Nc2nc3ccccc3s2)cc1 the results were CYP2C19 activ 0.7, CYP2C19 inh 33, CYP2C9 activ 0.4, CYP2C9 inh 62* and PLAP act 1.2.
`Fc1ccc(NCc2cn3ccccc3n2)cc1` gave CYP2C19 activ 0.2, CYP2C19 inh 84*, CYP2C9 activ 0.7, CYP2C9 inh 29 and PLAP act 1.
For COc1cc(NS(=O)(=O)c2cccc3nsnc23)c(C(=O)O)cc1OC the results were CYP2C19 activ 1.2, CYP2C19 inh -16, CYP2C9 activ 0.7, CYP2C9 inh 31 and PLAP act 1.4.
Cc1cc(-c2cccs2)n[nH]1 was read as CYP2C19 activ 1, CYP2C19 inh 2, CYP2C9 activ 1.1, CYP2C9 inh -14 and PLAP act 1.
`COc1cc(OC)c(C2=NOC(C(=O)O)C2)cc1Cl` (stereo unspecified) gave CYP2C19 activ 1.1, CYP2C19 inh -8, CYP2C9 activ 1.6, CYP2C9 inh -63 and PLAP act 1.1.
For Cc1cc(C(C)(C)C)oc1C(=O)Nc1ccc(CC(=O)O)cc1 the results were CYP2C19 activ 1, CYP2C19 inh -3, CYP2C9 activ 1, CYP2C9 inh 1 and PLAP act 1.2.
Screening Cc1ccccc1C(=O)NC1CCN(Cc2nnnn2CCc2ccccc2)CC1 returned CYP2C19 activ 1, CYP2C19 inh -2, CYP2C9 activ 0.9, CYP2C9 inh 11 and PLAP act 1.
Screening CN(CC(=O)Nc1nccs1)S(=O)(=O)c1ccc(F)cc1 returned CYP2C19 activ 0.3, CYP2C19 inh 67*, CYP2C9 activ 0.6, CYP2C9 inh 45 and PLAP act 0.9.
Screening Fc1ccccc1CSc1nc2ncc(Br)cc2[nH]1 returned CYP2C19 activ 0.1, CYP2C19 inh 87*, CYP2C9 activ 0.2, CYP2C9 inh 78* and PLAP act 1.7.
Screening C/C(Cn1nnc([N+](=O)[O-])n1)=N\NC(=O)c1ccccc1Cl returned CYP2C19 activ 0.9, CYP2C19 inh 9, CYP2C9 activ 1.1, CYP2C9 inh -10 and PLAP act 1.
Screening O=C(Nc1nnc(SCc2ccccc2Cl)s1)C1COc2ccccc2O1 (stereo unspecified) returned CYP2C19 activ 0.9, CYP2C19 inh 10, CYP2C9 activ 0.5, CYP2C9 inh 55* and PLAP act 1.4.
For CCOc1cc(-c2noc(N)c2C(=O)OC)cc(OCC)c1OCC the results were CYP2C19 activ 1, CYP2C19 inh 3, CYP2C9 activ 0.8, CYP2C9 inh 18 and PLAP act 0.8.
N#Cc1ccc(Nc2ccccc2)c(N)c1 was read as CYP2C19 activ 0.7, CYP2C19 inh 33, CYP2C9 activ 0.8, CYP2C9 inh 23 and PLAP act 0.9.
Screening O=C(CSc1nc2c(sc3ccccc32)c(=O)n1Cc1ccccc1)NCC1CCCO1 (stereo unspecified) returned CYP2C19 activ 0.9, CYP2C19 inh 10, CYP2C9 activ 0.9, CYP2C9 inh 11 and PLAP act 0.9.
`CCOC(=O)/C=c1\s/c(=C\c2c(OC)ccc3ccccc23)c(=O)n1CC(=O)NCC1CCCO1` (stereo unspecified) gave CYP2C19 activ 0.4, CYP2C19 inh 57*, CYP2C9 activ 0.6, CYP2C9 inh 41 and PLAP act 1.4.
CCCn1c(C)cc(C(=O)COC(=O)c2cc(S(=O)(=O)NCC(C)C)c(Cl)cc2Cl)c1C was read as CYP2C19 activ 0.3, CYP2C19 inh 66*, CYP2C9 activ 0.6, CYP2C9 inh 39 and PLAP act 1.
`Cc1cc(N2CCCCCC2)nc2ccccc12` gave CYP2C19 activ 0.8, CYP2C19 inh 21, CYP2C9 activ 1, CYP2C9 inh 0 and PLAP act 0.8.
C=CCN(C(=O)c1cccc(S(=O)(=O)N2CCN(C)CC2)c1)c1nc(-c2ccccc2)cs1 was read as CYP2C19 activ 0.2, CYP2C19 inh 79*, CYP2C9 activ 0.2, CYP2C9 inh 77* and PLAP act 1.7.
COc1cccc(CNC(=O)C2CCN(S(=O)(=O)N3CCCC3)CC2)c1 was read as CYP2C19 activ 1, CYP2C19 inh 5, CYP2C9 activ 0.8, CYP2C9 inh 16 and PLAP act 0.9.
CSc1nc(SCC(=O)NCc2ccco2)c2c3c(sc2n1)COC(C)(C)C3 was read as CYP2C19 activ 0.9, CYP2C19 inh 12, CYP2C9 activ 0.7, CYP2C9 inh 26 and PLAP act 1.3.
`CCCCn1c(SCC(=O)Nc2ccc3c(c2)OCO3)nc2c1c(=O)n(C)c(=O)n2C` gave CYP2C19 activ 0.9, CYP2C19 inh 8, CYP2C9 activ 0.9, CYP2C9 inh 15 and PLAP act 1.
Screening CN(C)c1nc(N)nc(CSc2nc3cc(Cl)ccc3o2)n1 returned CYP2C19 activ 1, CYP2C19 inh -2, CYP2C9 activ 1.6, CYP2C9 inh -56 and PLAP act 1.1.
COCCn1c(SCC(=O)c2ccc3c(c2)OCCO3)nnc1C(C)C was read as CYP2C19 activ 0.8, CYP2C19 inh 21, CYP2C9 activ 1, CYP2C9 inh -1 and PLAP act 1.1.
`COc1ccc(-c2ccnc3nc(N4CCOCC4)nn23)cc1` gave CYP2C19 activ 0.8, CYP2C19 inh 17, CYP2C9 activ 0.7, CYP2C9 inh 31 and PLAP act 1.
Screening Cc1noc(C)c1CSc1nnc2sc3ccccc3n12 returned CYP2C19 activ 0.2, CYP2C19 inh 78*, CYP2C9 activ 1, CYP2C9 inh 2 and PLAP act 1.1.
For Cc1ccc(C)n1-c1ccc(-c2nnc3n2CCCCC3)s1 the results were CYP2C19 activ 0.6, CYP2C19 inh 37, CYP2C9 activ 0.4, CYP2C9 inh 64* and PLAP act 1.6.
Screening Cc1nn(-c2ccccc2)c(C)c1/C=N/NC(=O)c1cc(C23CC4CC(CC(C4)C2)C3)[nH]n1 returned CYP2C19 activ 0.8, CYP2C19 inh 16, CYP2C9 activ 0.5, CYP2C9 inh 53* and PLAP act 1.4.
For Cc1[nH]c(=O)[nH]c(=O)c1CSc1nnc([C@@H](NC(=O)OC(C)(C)C)C(C)C)o1 the results were CYP2C19 activ 1, CYP2C19 inh 4, CYP2C9 activ 0.9, CYP2C9 inh 7 and PLAP act 1.4.
CCOC(=O)c1nn(-c2ccccc2F)c(C)c1C(C)=O was read as CYP2C19 activ 0, CYP2C19 inh 98*, CYP2C9 activ 0.9, CYP2C9 inh 5 and PLAP act 1.
`CC(C)Oc1ccc(C(=O)NCc2ccco2)cc1` gave CYP2C19 activ 0.3, CYP2C19 inh 70*, CYP2C9 activ 0.9, CYP2C9 inh 12 and PLAP act 1.1.
C=CCc1cccc(Cl)c1OCCON1C(=O)CCC1=O was read as CYP2C19 activ 0.4, CYP2C19 inh 55*, CYP2C9 activ 0.8, CYP2C9 inh 21 and PLAP act 1.5.
